# Assay results: PubChem BioAssay
# Active and inactive are the calls of the source.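 Rule for the calls, unless noted: active = inhibition above 50%; inactive = the rest.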
# Assay: antimalarial activity against Dd2 strain (AID 2302;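 active = growth inhibition above 50% at the single 2 µM test dose, taken to imply half-maximal potency below 2 µM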;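 note: 0% = DMSO untreated growth and 100% = chloroquine plus artemisinin killed control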)
# Conditions: P. falciparum Dd2 in RBCs, LDH growth readout, 72 h; at 2 µM; hits give high values
row,Structure (SMILES),growth inhibition
1,CCCCCCOc1ccccc1C(=O)NCCOc1ccc(Cl)cc1,37% (inactive)
2,Cc1cccc(Cn2c(C(N)=O)nn(-c3ccc([N+](=O)[O-])cc3C#N)c2=S)c1,48% (inactive)
3,CCCN(CCC)CCCOc1ccc(C(=O)c2c(-c3ccc(OCCCN(CCC)CCC)cc3)oc3ccc(Cl)cc23)cc1,95% (active)
4,O=C(/C=C/c1ccc(Cl)c(Cl)c1)NCCCCCN1CCC(NC(=O)NC2CCCC2)CC1,31% (inactive)
5,CCc1[nH]nc(C(=O)NC2CCN(CC3(c4ccc(OC)cc4)CCCCC3)CC2)c1C,90% (active)
6,CCN1CCN(CCCNc2ccnc3cc(Cl)ccc23)CC1,77% (active)
7,COc1nc(Nc2cccc(C)c2)nc(OC)n1,-5% (inactive)
8,CC(C)(C)C(Cn1ccnc1)NCc1cn[nH]c1-c1ccc(-c2ccccc2)cc1 (configuration not stated),69% (active)
9,CN(C)c1ccc(CN2CCC(NC(=O)c3ccc(-c4ccc(N(C)C)cc4)s3)CC2)cc1,21% (inactive)
10,O=C(NCc1cccs1)[C@H](Cc1ccccc1)Nc1ccnc(NCC2CCCCC2)n1,67% (active)
11,CCCCCCN(CCCCCC)CCCCNc1c2ccc(Cl)cc2nc2ccc(OC)cc12,94% (active)
12,Cc1cc2c(cc1C(F)(F)F)N(C(=O)Nc1cc(OCCN(C)C)cc(C(F)(F)F)c1)CC2,19% (inactive)
13,CNCCCNc1ccnc2cc(Cl)ccc12,25% (inactive)
14,COc1ccc(C)c(Nc2ccnc(Nc3ccc(-c4cnc[nH]4)cc3)n2)c1,6% (inactive)
15,Cc1ccc(Cn2ncc(N3CCCNCC3)c(Cl)c2=O)cc1NC(=O)Nc1ccc(-c2ccccc2)cc1,38% (inactive)
16,CN1CCN(c2ccnc3ccc(NC(=O)Nc4ccc(-c5ccncc5)c(C#N)c4)cc23)CC1,99% (active)
17,CC(C(=O)NC1CCN(c2ccnc(Nc3ccc(F)cc3)n2)C1)c1ccc(Cl)cc1 (configuration not stated),90% (active)
18,COc1cc2nc(N(C)C)nc(Nc3ccc4c(cnn4Cc4ccccc4)c3)c2cc1OC,102% (active)
19,CC(C)Nc1ccc(Nc2ccnc3cc4ccccc4cc23)cc1,81% (active)
20,CCOC(=O)c1ccc(NC(=O)N[C@H]2CCN(CCCCCNC(=O)/C=C/c3ccc(Cl)c(Cl)c3)C2)cc1,1% (inactive)
21,COc1ccc2nc(C)cc(NN=Cc3ccc(F)cc3)c2c1,99% (active)
22,CCOC(=O)C1=C(C)NC2=C(C(=O)C(C(=O)OC)C(C)C2)C1c1cc(Br)c(OCC)c(OC)c1 (configuration not stated),99% (active)
23,COc1ccc2nccc([C@@H](O)CN3CCC(NC(=O)c4ccc(Oc5ccccc5)cc4)CC3)c2c1,13% (inactive)
24,O=C1Nc2cccc3c2C1(CCCCN1CCC(c2c(-c4ccccc4)[nH]c4ccccc24)CC1)CCC3 (configuration not stated),33% (inactive)
25,Cc1[nH]c(C)c(C2CCC(c3ccc(Cl)cc3)CC2)c(=O)c1Cl (configuration not stated),97% (active)
26,NC(=S)Cc1ccc2c(c1)OCO2,-3% (inactive)
27,CCN(CC)CCCSc1ccc(-c2ccc(SCCCN(CC)CC)cc2)cc1,30% (inactive)

# Assay: HepG2 cytotoxicity, primary screen, cytotoxicity control for P. falciparum antimalarial project, cell-based, ATP luminescence (AID 2303);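 note: 0% = DMSO wells and 100% = digitonin-killed cells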
# Conditions: HepG2 viability, 24-48 h, at 10 µM, hits give high values
row,Structure (SMILES),inhibition
1,CS(=O)(=O)c1ccc(CCNCc2ccc(-c3ccc(CN(C(=O)C4CCCC4)C4CCN(Cc5ccccc5)CC4)cc3)nc2)cc1,24% (inactive)
2,CCN(CC)CCNC(=O)c1ccc(NC(=O)c2cc3c(C)nn(-c4ccc(Cl)cc4)c3s2)cc1,24% (inactive)
3,O=C1COC2(CN1CC1CCN(Cc3ccc(O)c(Cl)c3)C1)c1ccccc1-c1ccccc12 (configuration not stated),6% (inactive)
4,CCOC(=O)c1cn(CC)c2cc(O[C@H]3CCN(C(=O)OC(C)(C)C)C3)ccc2c1=O,9% (inactive)
5,O=C(c1ccc(OCCn2ccnc2)cc1)N1CCC(c2ccc(Br)cc2)C1 (configuration not stated),49% (inactive)
6,Cn1nccc1C(=O)NCCNCc1ccc(-c2ccc(-c3nc4ccccc4[nH]3)s2)cc1,23% (inactive)
7,CN1CCN(CCCN(Cc2cccc(-c3ccc(CNCc4ccc5c(c4)OCO5)cc3)c2)C(=O)Nc2ccccc2)CC1,39% (inactive)
8,Cc1cccc(S(=O)(=O)Nc2cccc(CCN3CCC(N4CCCCC4)CC3)c2)c1,15% (inactive)
9,COc1cccc(-c2nn(C)c3sc(C(=O)NCCN(C)Cc4ccccc4)cc23)c1,21% (inactive)
10,Cc1cnc(CS(=O)c2nc3ccc(C(F)(F)F)cc3[nH]2)cc1OCc1ccccc1 (configuration not stated),-7% (inactive)
11,Cc1cccc(CNc2nc(C)cc(N[C@@H](Cc3ccccc3)C(=O)NCCc3ccccc3)n2)c1,24% (inactive)
12,CCc1ccc(CNCC(CCNc2cc(=O)c3ccccc3[nH]2)NCc2cc(Br)cc(Br)c2)o1 (configuration not stated),-11% (inactive)
13,Cc1ccc(Cc2cnc(NCCSCc3ccc(CN(C)C)s3)[nH]c2=O)cn1,3% (inactive)
14,CCCCCCOc1ccccc1C(=O)NCCOc1ccc(Cl)cc1,16% (inactive)
15,Cc1cccc(Cn2c(C(N)=O)nn(-c3ccc([N+](=O)[O-])cc3C#N)c2=S)c1,1% (inactive)
16,CCCN(CCC)CCCOc1ccc(C(=O)c2c(-c3ccc(OCCCN(CCC)CCC)cc3)oc3ccc(Cl)cc23)cc1,100% (active)
17,O=C(/C=C/c1ccc(Cl)c(Cl)c1)NCCCCCN1CCC(NC(=O)NC2CCCC2)CC1,21% (inactive)
18,CCc1[nH]nc(C(=O)NC2CCN(CC3(c4ccc(OC)cc4)CCCCC3)CC2)c1C,2% (inactive)
19,CCN1CCN(CCCNc2ccnc3cc(Cl)ccc23)CC1,7% (inactive)
20,COc1nc(Nc2cccc(C)c2)nc(OC)n1,46% (inactive)

row,Structure (SMILES),inhibition
1,CC(C)(C)C(Cn1ccnc1)NCc1cn[nH]c1-c1ccc(-c2ccccc2)cc1 (configuration not stated),15% (inactive)
2,CN(C)c1ccc(CN2CCC(NC(=O)c3ccc(-c4ccc(N(C)C)cc4)s3)CC2)cc1,24% (inactive)
3,O=C(NCc1cccs1)[C@H](Cc1ccccc1)Nc1ccnc(NCC2CCCCC2)n1,5% (inactive)
4,CCCCCCN(CCCCCC)CCCCNc1c2ccc(Cl)cc2nc2ccc(OC)cc12,65% (active)
5,Cc1cc2c(cc1C(F)(F)F)N(C(=O)Nc1cc(OCCN(C)C)cc(C(F)(F)F)c1)CC2,16% (inactive)
6,CNCCCNc1ccnc2cc(Cl)ccc12,11% (inactive)
7,COc1ccc(C)c(Nc2ccnc(Nc3ccc(-c4cnc[nH]4)cc3)n2)c1,40% (inactive)
8,Cc1ccc(Cn2ncc(N3CCCNCC3)c(Cl)c2=O)cc1NC(=O)Nc1ccc(-c2ccccc2)cc1,55% (active)
9,CN1CCN(c2ccnc3ccc(NC(=O)Nc4ccc(-c5ccncc5)c(C#N)c4)cc23)CC1,32% (inactive)
10,CC(C(=O)NC1CCN(c2ccnc(Nc3ccc(F)cc3)n2)C1)c1ccc(Cl)cc1 (configuration not stated),17% (inactive)
11,COc1cc2nc(N(C)C)nc(Nc3ccc4c(cnn4Cc4ccccc4)c3)c2cc1OC,90% (active)
12,CC(C)Nc1ccc(Nc2ccnc3cc4ccccc4cc23)cc1,37% (inactive)
13,CCOC(=O)c1ccc(NC(=O)N[C@H]2CCN(CCCCCNC(=O)/C=C/c3ccc(Cl)c(Cl)c3)C2)cc1,21% (inactive)
14,COc1ccc2nc(C)cc(NN=Cc3ccc(F)cc3)c2c1,5% (inactive)
15,CCOC(=O)C1=C(C)NC2=C(C(=O)C(C(=O)OC)C(C)C2)C1c1cc(Br)c(OCC)c(OC)c1 (configuration not stated),8% (inactive)
16,COc1ccc2nccc([C@@H](O)CN3CCC(NC(=O)c4ccc(Oc5ccccc5)cc4)CC3)c2c1,39% (inactive)
17,O=C1Nc2cccc3c2C1(CCCCN1CCC(c2c(-c4ccccc4)[nH]c4ccccc24)CC1)CCC3 (configuration not stated),18% (inactive)
18,Cc1[nH]c(C)c(C2CCC(c3ccc(Cl)cc3)CC2)c(=O)c1Cl (configuration not stated),37% (inactive)
19,NC(=S)Cc1ccc2c(c1)OCO2,43% (inactive)
20,CCN(CC)CCCSc1ccc(-c2ccc(SCCCN(CC)CC)cc2)cc1,38% (inactive)
